Compounds without any hit were thinned out: in the full panel of roughly 83,000, 20% have a hit.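 The endpoint reported here, percent growth, reads 100 for growth as untreated, 0 for no net growth and -100 for all cells dead.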 A number with no mark means an inactive call. The source made the active and inactive calls. The calls were made as follows: active = growth percent below 10; inactive = the rest.

Some test systems named below: DU-145 prostate; K-562 leukemia; MALME-3M melanoma; RXF 393 renal; SF-268 CNS; SF-295 CNS; SF-539 CNS; UACC-257 melanoma; M14 melanoma; HCT-15 colon; HT29 colon; SNB-75 CNS; SNB-19 CNS; PC-3 prostate; SK-MEL-5 melanoma; UACC-62 melanoma; LOX IMVI melanoma; SK-MEL-28 melanoma; MDA-MB-231 breast; U251 CNS.
Common to all, as to experiment: NCI-60 one-dose screen, 48 h (100 = growth as untreated, 0 = no growth, -100 = all killed)
Holding throughout (conditions): 10 µM unless noted

`CCC12CCC3c4ccc(O)cc4CCC3C1CC(O)C2O` (stereo not drawn): the growth was 103% with DU-145 prostate; 23.7% in the assay on K-562 leukemia; 70.1% in the assay with MALME-3M melanoma; 98.6% with RXF 393 renal; 103% in the assay with SF-268 CNS; 58.1% with SF-295 CNS. Besides, the growth in the assay with SF-539 CNS is 80.6%; with UACC-257 melanoma, 67.4%; in the assay on M14 melanoma, 55%; with HCT-15 colon, 57.4%; with HT29 colon, 96.9%; in the assay with SNB-75 CNS, 65.8%. The growth in the assay on SNB-19 CNS was 90.1%; in the assay with PC-3 prostate, 85.5%; in the assay on SK-MEL-5 melanoma, 63.4%; in the assay with UACC-62 melanoma, 67.6%; in the assay with LOX IMVI melanoma, 81%; in the assay on SK-MEL-28 melanoma, 67.2%.
In the case of `Oc1ccc2ccccc2c1C1NN=C(c2ccccc2)S1` (stereo not drawn), the growth in the assay with DU-145 prostate was 21.1%; in the assay with K-562 leukemia, 18.6%; in the assay on MDA-MB-231 breast it was 38.7%; in the assay on RXF 393 renal it was 67%; in the assay with SF-268 CNS, 20.9%; in the assay with SF-295 CNS, -8.68% (active). Further, the growth was 12% in the assay on SF-539 CNS; -6.81% (active) in the assay with UACC-257 melanoma; -8.91% (active) in the assay with M14 melanoma; 37.8% with HT29 colon; 41.8% with SNB-75 CNS; 23.6% in the assay on SNB-19 CNS. In addition, the growth was 19.4% in the assay with U251 CNS; 27.7% with PC-3 prostate; 11.6% in the assay with SK-MEL-5 melanoma; 13.8% in the assay on LOX IMVI melanoma; 23% with SK-MEL-28 melanoma.
Consider `N#CCCN1CCN(CCC#N)C1=S`, for which the growth with DU-145 prostate was 110%; in the assay on K-562 leukemia, 109%; in the assay with MDA-MB-231 breast it was 99.6%; in the assay with RXF 393 renal, 124%; in the assay on SF-268 CNS it was 99.4%; in the assay on SF-295 CNS, 93.3%. For the same compound, the growth is 101% in the assay on SF-539 CNS; 99.8% in the assay on UACC-257 melanoma; 96.6% with M14 melanoma; 106% in the assay with HCT-15 colon; 98.6% in the assay with HT29 colon; 98.5% in the assay with SNB-19 CNS. Further, the growth in the assay with U251 CNS was 101%; with PC-3 prostate, 99.6%; in the assay with SK-MEL-5 melanoma it was 110%; with UACC-62 melanoma it was 91.4%; in the assay with LOX IMVI melanoma, 104%; in the assay with SK-MEL-28 melanoma, 122%.
Regarding `CCN1CCN(C(=S)SCC(=O)Nc2nc3ccc(OC)cc3s2)CC1`, the growth with DU-145 prostate is 106%; in the assay with K-562 leukemia, 91.8%; in the assay with MDA-MB-231 breast, 98%; in the assay on RXF 393 renal, 92.5%; in the assay with SF-268 CNS, 92.5%; in the assay with SF-295 CNS, 121%. For the same compound, the growth was 109% in the assay with SF-539 CNS; 117% with UACC-257 melanoma; 112% in the assay with M14 melanoma; 102% in the assay on HT29 colon; 94% in the assay with SNB-75 CNS; 93.1% in the assay with SNB-19 CNS. Besides, the growth in the assay on U251 CNS was 102%; with PC-3 prostate it was 82.9%; in the assay with SK-MEL-5 melanoma, 94.6%; with SK-MEL-28 melanoma, 106%.
With `COc1cccc(OC)c1OC(=O)c1ccccc1`, the growth is 119% with DU-145 prostate; 105% in the assay on K-562 leukemia; 106% in the assay on MALME-3M melanoma; 109% in the assay on RXF 393 renal; 111% in the assay on SF-268 CNS; 79.5% with SF-295 CNS. In addition, the growth with SF-539 CNS was 99.1%; in the assay with UACC-257 melanoma, 99.5%; with M14 melanoma it was 109%; with HCT-15 colon, 109%; in the assay with HT29 colon it was 107%; in the assay with SNB-75 CNS, 82.5%. Moreover, the growth was 104% in the assay on SNB-19 CNS; 94.8% with U251 CNS; 106% in the assay with PC-3 prostate; 96% in the assay with SK-MEL-5 melanoma; 92.7% in the assay on LOX IMVI melanoma; 98.2% in the assay on SK-MEL-28 melanoma.
Consider `O=C(c1ccccc1)C(Br)C(Br)c1cccc([N+](=O)[O-])c1` (stereo not drawn), for which the growth with DU-145 prostate is 76%; in the assay with MALME-3M melanoma, -43.1% (active); with MDA-MB-231 breast it was 59.9%; in the assay with RXF 393 renal, -78.8% (active); in the assay with SF-268 CNS, 72.1%; in the assay with SF-295 CNS, 88.5%. Further, the growth is 38.1% in the assay on SF-539 CNS; 19.8% with UACC-257 melanoma; 34.3% in the assay with M14 melanoma; -26.6% (active) with HCT-15 colon; -42.4% (active) with HT29 colon; 80.9% in the assay on SNB-75 CNS. For the same compound, the growth with SNB-19 CNS is 82.4%; with U251 CNS, 17.7%; in the assay with PC-3 prostate, 67.4%; in the assay with SK-MEL-5 melanoma, 77.1%; with UACC-62 melanoma it was 81.4%; in the assay on LOX IMVI melanoma, -79.4% (active). Further, in the assay on SK-MEL-28 melanoma, the growth is 63.6%.
As to `Cn1c2ccccc2c2nn(Cc3ccccc3)c(=O)nc21`, the growth in the assay on DU-145 prostate was 113%; with K-562 leukemia it was 109%; in the assay on MDA-MB-231 breast it was 103%; with RXF 393 renal, 103%; with SF-268 CNS, 103%; in the assay with SF-295 CNS, 97.4%. Also, the growth with SF-539 CNS was 99.7%; in the assay on UACC-257 melanoma, 101%; in the assay with M14 melanoma it was 104%; in the assay with HCT-15 colon it was 94.6%; in the assay with HT29 colon, 112%; in the assay with SNB-75 CNS, 77%. For the same compound, the growth in the assay with SNB-19 CNS was 106%; in the assay with U251 CNS it was 106%; in the assay with PC-3 prostate, 99.4%; in the assay on UACC-62 melanoma it was 108%; in the assay with LOX IMVI melanoma it was 102%; in the assay with SK-MEL-28 melanoma, 126%.
Consider `COc1ccc(NC(=O)COc2ccccc2)c(C(N)=O)c1`, for which the growth with DU-145 prostate is 23%; in the assay with K-562 leukemia, 9.36% (active); in the assay on MDA-MB-231 breast, 44.1%; with RXF 393 renal it was 2.95% (active); in the assay on SF-268 CNS, 50.7%; with SF-295 CNS, 13.3%. Besides, the growth in the assay with SF-539 CNS is -46.8% (active); in the assay with UACC-257 melanoma it was 61.7%; in the assay with M14 melanoma it was 3.47% (active); in the assay with HCT-15 colon, 28.8%; with HT29 colon, 6.77% (active); in the assay with SNB-75 CNS, 11.5%. Besides, the growth is 53.4% in the assay with SNB-19 CNS, 9.36% (active) in the assay with U251 CNS, 39.9% in the assay with PC-3 prostate and 62% in the assay with SK-MEL-28 melanoma.
`NC(=O)c1cc(I)ccc1NC(=O)COc1ccccc1`: the growth in the assay on DU-145 prostate is 25%; in the assay on K-562 leukemia, 8.23% (active); in the assay with MDA-MB-231 breast it was 27.6%; in the assay with RXF 393 renal it was 8.03% (active); in the assay on SF-268 CNS, 46.4%; in the assay on SF-295 CNS it was 12.6%. Further, the growth in the assay with SF-539 CNS is -33.6% (active); with UACC-257 melanoma, 61.4%; in the assay with M14 melanoma, 0.806% (active); in the assay on HCT-15 colon, 20.1%; in the assay with HT29 colon, 7.08% (active); in the assay with SNB-75 CNS, 30.8%. For the same compound, the growth was 43.1% with SNB-19 CNS; 13.5% with U251 CNS; 43.4% in the assay with PC-3 prostate; 46% in the assay with UACC-62 melanoma; 52.1% in the assay with LOX IMVI melanoma; 57.7% with SK-MEL-28 melanoma.

The record behind these values is PubChem BioAssay (NCI).
